Bioassay records: PubChem BioAssay, several laboratories
CYP2C9 inhib = blocks human cytochrome P450 2C9; inhibition, % at 5 µM; hit rate 20% among 96,000; P11712; CYP2C9 Supersomes, luciferin-H conversion, luminescence;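 active means blocking of liver enzyme CYP2C9 beyond about 50% at 5 µM, limit read from the data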
Cav3 T inh = blocks human Cav3.2 T-type calcium channel; O95180; Cav3.2-expressing cells, Fluo-4 calcium fluorescence FDSS; hits give low values; B-score at 10 µM; hit rate 4% among 100,000; AID 449739;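 active means single-dose well whose peak fluorescence ratio is a statistical outlier from its plate by either plate-standardised score or position-corrected B-score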
Target sequence (O95180 whole entry, looked up): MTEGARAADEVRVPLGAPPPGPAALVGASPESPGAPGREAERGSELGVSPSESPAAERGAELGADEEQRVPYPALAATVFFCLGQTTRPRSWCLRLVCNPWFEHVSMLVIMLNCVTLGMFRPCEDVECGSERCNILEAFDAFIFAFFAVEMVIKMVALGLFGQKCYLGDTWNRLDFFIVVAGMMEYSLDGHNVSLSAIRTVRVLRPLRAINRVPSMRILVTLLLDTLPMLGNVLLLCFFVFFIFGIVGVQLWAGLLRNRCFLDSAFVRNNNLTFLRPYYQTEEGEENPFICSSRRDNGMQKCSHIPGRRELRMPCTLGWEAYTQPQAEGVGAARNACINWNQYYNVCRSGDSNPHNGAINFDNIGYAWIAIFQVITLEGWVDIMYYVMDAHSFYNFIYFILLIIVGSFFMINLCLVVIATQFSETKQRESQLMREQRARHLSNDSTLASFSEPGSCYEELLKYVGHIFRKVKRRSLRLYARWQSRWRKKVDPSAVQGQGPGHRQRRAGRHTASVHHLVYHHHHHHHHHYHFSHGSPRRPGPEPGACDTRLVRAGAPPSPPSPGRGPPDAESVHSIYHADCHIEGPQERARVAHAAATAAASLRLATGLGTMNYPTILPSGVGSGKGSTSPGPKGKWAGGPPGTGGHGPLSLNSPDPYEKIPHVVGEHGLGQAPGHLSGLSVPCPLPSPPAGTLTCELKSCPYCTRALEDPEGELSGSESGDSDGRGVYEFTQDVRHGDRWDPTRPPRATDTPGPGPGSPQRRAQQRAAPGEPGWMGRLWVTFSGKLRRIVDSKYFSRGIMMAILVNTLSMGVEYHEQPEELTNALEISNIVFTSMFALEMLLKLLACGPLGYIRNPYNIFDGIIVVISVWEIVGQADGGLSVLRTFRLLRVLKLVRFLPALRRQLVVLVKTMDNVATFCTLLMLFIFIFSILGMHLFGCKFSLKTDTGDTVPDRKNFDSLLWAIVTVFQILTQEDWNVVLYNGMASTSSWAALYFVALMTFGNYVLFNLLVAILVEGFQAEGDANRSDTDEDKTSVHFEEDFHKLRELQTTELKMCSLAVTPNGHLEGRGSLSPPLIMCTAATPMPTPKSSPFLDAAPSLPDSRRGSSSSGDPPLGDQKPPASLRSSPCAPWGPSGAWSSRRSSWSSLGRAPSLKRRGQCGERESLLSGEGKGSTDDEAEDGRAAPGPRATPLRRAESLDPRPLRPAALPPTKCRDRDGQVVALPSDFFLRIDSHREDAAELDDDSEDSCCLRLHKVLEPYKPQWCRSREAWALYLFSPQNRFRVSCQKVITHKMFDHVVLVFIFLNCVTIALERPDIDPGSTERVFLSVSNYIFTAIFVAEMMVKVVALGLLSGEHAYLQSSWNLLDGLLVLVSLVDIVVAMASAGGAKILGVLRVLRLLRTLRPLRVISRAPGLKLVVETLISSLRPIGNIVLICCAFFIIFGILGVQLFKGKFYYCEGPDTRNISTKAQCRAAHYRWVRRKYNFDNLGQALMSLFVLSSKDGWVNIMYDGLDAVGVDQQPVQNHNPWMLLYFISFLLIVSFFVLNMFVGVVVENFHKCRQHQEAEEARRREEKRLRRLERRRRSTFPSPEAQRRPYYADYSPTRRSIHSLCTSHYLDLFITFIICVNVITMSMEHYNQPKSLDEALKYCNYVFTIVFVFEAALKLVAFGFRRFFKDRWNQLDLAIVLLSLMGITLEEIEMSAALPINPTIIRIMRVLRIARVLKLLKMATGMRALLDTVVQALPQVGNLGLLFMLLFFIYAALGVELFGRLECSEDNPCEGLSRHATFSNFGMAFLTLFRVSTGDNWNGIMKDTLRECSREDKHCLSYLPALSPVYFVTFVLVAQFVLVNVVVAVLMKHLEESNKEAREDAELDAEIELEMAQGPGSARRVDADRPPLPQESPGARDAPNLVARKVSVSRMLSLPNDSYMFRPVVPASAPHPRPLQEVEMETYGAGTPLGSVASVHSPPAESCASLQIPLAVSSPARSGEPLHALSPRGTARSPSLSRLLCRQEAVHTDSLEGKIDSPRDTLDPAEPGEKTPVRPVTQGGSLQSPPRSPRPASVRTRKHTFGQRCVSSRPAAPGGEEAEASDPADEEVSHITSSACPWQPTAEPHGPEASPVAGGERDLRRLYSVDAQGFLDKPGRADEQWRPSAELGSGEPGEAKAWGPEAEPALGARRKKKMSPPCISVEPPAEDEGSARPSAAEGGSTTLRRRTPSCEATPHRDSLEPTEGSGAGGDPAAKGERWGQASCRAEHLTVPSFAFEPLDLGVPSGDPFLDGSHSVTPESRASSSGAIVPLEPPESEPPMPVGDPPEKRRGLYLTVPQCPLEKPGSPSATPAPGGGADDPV
CYP2C9 act = CYP2C9 (human) activation. hit rate 1.4% among 96,000. activation factor at 5 µM. recombinant CYP2C9, luciferin-H conversion, luminescence; hits give high values; factor 1 = untreated enzyme, 0 = blocked;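 active means activation factor of 2 or more for CYP2C9 at a 5 µM dose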;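 further: 0 = sulfaphenazole-blocked wells and 1 = vehicle-only wells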
CYP2C19 activ = activators of human cytochrome P450 2C19 | recombinant CYP2C19, luciferin-H EGE luminescence; hits give high values; 0 = fully inhibited enzyme, 1 = untreated enzyme | activation factor at 5 µM | 96,000 tested, under 10 active | AID 1025;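 active means activation factor of at least 2 at 5 µM in the primary screen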;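 further: 0 = wells with 2.5 mM tranylcypromine and 1 = vehicle-only wells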
CYP2C19 inhib = blocks human cytochrome P450 2C19; P33261; CYP2C19 Supersomes, luciferin-H EGE luminescence, 30 min; inhibition, % at 5 µM; hit rate 21% among 96,000; AID 778;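 active means CYP2C19 inhibition above a set limit at 5 µM in the primary screen, cut at about 50% in these data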;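 further: plate controls were negative control wells for no effect and 2.5 mM tranylcypromine positive control for full effect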
Active calls of the source: *. The list is not random: actives were taken first. Their share in the collection is about 27%.

Screening CS(=O)(=O)NCCSCc1ccco1 returned CYP2C9 inhib 14.7, Cav3 T inh -0.271, CYP2C9 act 0.9, CYP2C19 activ 0.9 and CYP2C19 inhib 5.8.
`COc1ccc(C(=O)NCCn2ccc3ccccc32)cc1` gave CYP2C9 inhib -19.8, Cav3 T inh -0.484, CYP2C9 act 1.2, CYP2C19 activ 0.2 and CYP2C19 inhib 77.7*.
Screening c1ccc(Oc2cccc(NC3=NCCC3)c2)cc1 returned CYP2C9 inhib 0.4, Cav3 T inh -0.00141, CYP2C9 act 1, CYP2C19 activ 0.8 and CYP2C19 inhib 15.7.
For Nc1cccc(Cl)c1N1CCOCC1 the results were CYP2C9 inhib -0.2, Cav3 T inh 0.461, CYP2C9 act 1, CYP2C19 activ 0.9 and CYP2C19 inhib 10.7.
Screening CC(CC(C)C(=O)N1CCOCCN(C(=O)C(C)CC(C)C(=O)O)CCOCC1)C(=O)O (stereo not drawn) returned CYP2C9 inhib 2.5, Cav3 T inh -0.172, CYP2C9 act 1, CYP2C19 activ 0.9 and CYP2C19 inhib 6.1.
For Clc1ccccc1CSc1ncn(-c2ccccc2)n1 the results were Cav3 T inh -1.97.
CCCCNC(=O)c1onc(CSc2ccc(C(C)C)cc2)c1C(=O)O was read as CYP2C9 inhib 93.8*, Cav3 T inh -0.167, CYP2C9 act 0.1, CYP2C19 activ 0.7 and CYP2C19 inhib 27.8.
`CCOc1ccc(C2N(c3ccc(Cl)cc3)C(=O)C3CCCN32)cc1OC` (stereo not drawn) gave CYP2C9 inhib 48.5, Cav3 T inh -0.146, CYP2C9 act 0.5, CYP2C19 activ 0.3 and CYP2C19 inhib 65.1*.
O=C(Nc1ccc(Cl)c(Cl)c1)N1CCSCC1 was read as Cav3 T inh 0.0808.
CCNc1nc(Oc2ccc(Cl)cc2Cl)cc(C(F)(F)F)n1 was read as CYP2C9 inhib 62.9*, Cav3 T inh 0.0928, CYP2C9 act 0.4, CYP2C19 activ 1.1 and CYP2C19 inhib -5.2.
O=C1CCCN1CCCNc1ccc(S(=O)(=O)N2CCCCC2)cn1 was read as CYP2C9 inhib -22.9, Cav3 T inh 0.322, CYP2C9 act 1.2, CYP2C19 activ 1.2 and CYP2C19 inhib -15.6.
CCS(=O)(=O)CCSc1nc(C)cc(C)n1 was read as CYP2C9 inhib 6.2, Cav3 T inh 0.322, CYP2C9 act 0.9, CYP2C19 activ 1.1 and CYP2C19 inhib -9.7.
`CCc1nc(N2CCN(C(=O)c3ccco3)CC2)c2c3c(sc2n1)CCCC3` gave CYP2C9 inhib 49.1, Cav3 T inh -2.25, CYP2C9 act 0.5, CYP2C19 activ 0.8 and CYP2C19 inhib 23.7.
For CN(C)S(=O)(=O)c1ccc2[nH]cc(/C=C/c3nc4ccccc4c(=O)n3-c3ccccc3)c2c1 the results were CYP2C9 inhib 69.4*, Cav3 T inh 0.098, CYP2C9 act 0.3, CYP2C19 activ 0.3 and CYP2C19 inhib 70.0*.
COc1ccccc1C(=O)Nc1nnc(C)s1 was read as CYP2C9 inhib 28.4, Cav3 T inh 0.22, CYP2C9 act 0.7, CYP2C19 activ 1 and CYP2C19 inhib 3.5.
Screening Cc1nn(C(=O)N2CCCCC2)c(C)c1CN1C(=O)c2ccccc2C1=O returned CYP2C9 inhib 61.2*, Cav3 T inh 0.612, CYP2C9 act 0.4, CYP2C19 activ 0.3 and CYP2C19 inhib 68.7*.
For CCN(CC)S(=O)(=O)c1cccc(-c2nnc(SCC(=O)NC3CCCCCC3)n2N)c1 the results were CYP2C9 inhib 59.8*, Cav3 T inh -0.87, CYP2C9 act 0.4, CYP2C19 activ 0.4 and CYP2C19 inhib 57.3*.
CC(C)(C)c1ccc(Cn2nnc3c(=O)[nH]c(C4CCCN(C(=O)Cc5cccs5)C4)nc32)cc1 (stereo not drawn) was read as CYP2C9 inhib 57.1*, Cav3 T inh -1.87, CYP2C9 act 0.4, CYP2C19 activ 0.7 and CYP2C19 inhib 28.4.
O=C(CSc1nccn1-c1ccc(F)cc1)NCc1ccc2c(c1)OCO2 was read as CYP2C9 inhib 80.5*, CYP2C9 act 0.2, CYP2C19 activ 0.1 and CYP2C19 inhib 91.5*.
COc1ccc(OCC(=O)Nc2ccc(N3CCOCC3)c(Cl)c2)cc1 was read as CYP2C9 inhib 64.7*, Cav3 T inh -1.18, CYP2C9 act 0.4, CYP2C19 activ 0.5 and CYP2C19 inhib 49.8.
Screening COC(=O)C[C@H]1c2cc(C(F)(F)F)ccc2S(=O)(=O)N1Cc1ccc(OC)cc1 returned Cav3 T inh 0.0902.
Screening CC(C)NC(=O)c1cc(-c2cccs2)on1 returned CYP2C9 inhib 13.5, Cav3 T inh 0.966, CYP2C9 act 0.9, CYP2C19 activ 0.9 and CYP2C19 inhib 10.3.
Screening CC(Cc1ccccc1)N/C=C1\CC(=O)NC1=O (stereo not drawn) returned CYP2C9 inhib -11.3, Cav3 T inh -1.17, CYP2C9 act 1.1, CYP2C19 activ 1.1 and CYP2C19 inhib -11.0.
O=S(=O)(Nc1ccccc1)c1ccc(F)cc1 was read as CYP2C9 inhib 71.8*, Cav3 T inh 0.729, CYP2C9 act 0.3, CYP2C19 activ 0.1 and CYP2C19 inhib 92.1*.
Screening COC(=O)Cc1cc(=O)n2[nH]c(SC)nc2n1 returned CYP2C9 inhib 64.1*, Cav3 T inh 0.102, CYP2C9 act 0.4, CYP2C19 activ 0.8 and CYP2C19 inhib 22.4.
COc1c(C)cc(S(=O)(=O)N2CCCC2)c(C)c1C was read as CYP2C9 inhib -64.0, Cav3 T inh -1.63, CYP2C9 act 1.6, CYP2C19 activ 0 and CYP2C19 inhib 96.1*.
Screening CC(C)c1nc2sc3c(NCc4ccccc4)ncnc3c2c2c1COC(C)(C)C2 returned CYP2C9 inhib -4.0, Cav3 T inh 0.267, CYP2C9 act 1, CYP2C19 activ 1.1 and CYP2C19 inhib -9.9.
`O=C1OC(Nc2ccc(F)cc2F)c2ccccc21` (stereo not drawn) gave CYP2C9 inhib -6.3, Cav3 T inh 1.24, CYP2C9 act 1.1, CYP2C19 activ 1 and CYP2C19 inhib -2.5.
Screening Cc1ccc(-n2cc(C(C)(C)C)[nH]c2=S)cc1 returned CYP2C9 inhib -36.2, Cav3 T inh 0.281, CYP2C9 act 1.4, CYP2C19 activ 0.4 and CYP2C19 inhib 59.8*.
`Cc1csc(NC(C)c2nc3cc(Cl)c(N4CCCCC4)cc3n2CCOCCO)n1` (stereo not drawn) gave Cav3 T inh 0.221.
For CCn1c(CC(=O)Nc2ccccc2)nnc1SCC(=O)Nc1ccccc1C(=O)OC the results were CYP2C9 inhib 3.1, Cav3 T inh -2.27, CYP2C9 act 1, CYP2C19 activ 1 and CYP2C19 inhib 1.4.
For C/C=C/c1ccc(OCCCCn2cncn2)c(OC)c1 the results were CYP2C9 inhib 47.2, Cav3 T inh 0.351, CYP2C9 act 0.5, CYP2C19 activ 0.2 and CYP2C19 inhib 75.2*.
For CCCc1cc(C(=O)NCc2ccco2)no1 the results were CYP2C9 inhib 5.7, Cav3 T inh 0.346, CYP2C9 act 0.9, CYP2C19 activ 0.7 and CYP2C19 inhib 28.2.
